Rows were chosen to be rich in hits. Some 12% of all compounds tested hit in one or more screens of this group.
AmpC inh no detg: blocks E. coli AmpC beta-lactamase in detergent-free assay; P00811; AmpC nitrocefin hydrolysis, absorbance 480 nm, 0.0001% Triton; Potency, µM (doses to about 57.1 µM), actives largely listed as inhibitors; 0.52% of 330,000 active; further: nearly all actives have a fitted effect of over 20% in size
Target sequence (P00811 whole entry, looked up): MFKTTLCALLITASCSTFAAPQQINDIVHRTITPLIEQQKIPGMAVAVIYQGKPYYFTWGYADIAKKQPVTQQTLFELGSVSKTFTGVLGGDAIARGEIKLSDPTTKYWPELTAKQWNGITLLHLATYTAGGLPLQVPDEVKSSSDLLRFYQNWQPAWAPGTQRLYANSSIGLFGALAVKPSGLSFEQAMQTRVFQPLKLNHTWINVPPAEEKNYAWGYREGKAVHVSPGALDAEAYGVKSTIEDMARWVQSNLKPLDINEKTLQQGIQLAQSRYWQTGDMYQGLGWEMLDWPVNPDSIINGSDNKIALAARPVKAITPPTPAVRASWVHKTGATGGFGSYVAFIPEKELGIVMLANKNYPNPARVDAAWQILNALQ
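20 mM phosphate pH 7.0 + 0.01% (detergent screen) or 0.0001% Triton X-100; 5.3 nM AmpC reagent; cpd preinc 15 min RT; nitrocefin (800 uM stock) to start; A480 q20 s × 4 min; Activity was normalised to no-enzyme and no-compound control wells.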
SARS PLpro yeast: SARS-CoV PLP inhibition in yeast | AID 485353 | Potency, µM (series often up to 32.9 µM), most hits filed as activators | S. cerevisiae expressing SARS-CoV PLpro, growth rescue | 0.19% of 330,000 active; calls by dose curve; further: nearly all actives have a fitted effect of over 55% in size
AmpC detergent: blocks E. coli AmpC beta-lactamase in detergent assay; P00811; AmpC hydrolysis of nitrocefin, absorbance 480 nm, 0.01% Triton; Potency, µM (doses to about 114 µM), most hits filed as inhibitors; 0.041% of 370,000 active; AID 485294; further: nearly all actives have a fitted effect of over 25% in size
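20 mM phosphate pH 7.0 + 0.01% (detergent screen) or 0.0001% Triton X-100; 5.3 nM AmpC reagent; cpd preinc 15 min RT; nitrocefin (800 uM stock) to start; A480 q20 s × 4 min; Activity was normalised to no-enzyme and no-compound control wells.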
Pf growth 96h: inhibits malaria parasite growth, 96 h. 6.9% of 320,000 active. Potency, µM (top dose mostly 28.7 µM), actives largely listed as inhibitors. P. falciparum luciferase reporter growth, 96 h
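Readout is luminescence from an integrated firefly luciferase in P. falciparum. Red cells, 2% hematocrit and 0.05% parasitemia final, were cultured with compound through two parasite generations (96 hours) at 37 C, 5% CO2.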
Pf growth 48h: inhibits P. falciparum growth in the first generation, 48 h | P. falciparum luciferase growth in erythrocytes, 48 h | Potency, µM (series often up to 28.7 µM), most hits filed as inhibitors | 5.9% of 310,000 active | AID 504832
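First compound was added to culture medium, then infected red cells at 0.1% parasitemia and 2% hematocrit (final). After incubation at 37 C under 5% CO2, luciferase detection reagent was dispensed and light output recorded.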
Sm TGR inh: S. mansoni TGR enzyme inhibition. Q962Y6. purified TGR, DTNB reduction, TNB absorbance 405 nm. Potency, µM (series often up to 114 µM), most hits filed as inhibitors. 3% of 360,000 active. AID 485364; further: nearly all actives have a fitted effect of over 60% in size
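First, TGR (20 nM dispensed) and NADPH were mixed with compound. Second, a 15 min room-temperature incubation followed. Third, further NADPH and then DTNB were added to start the reaction. Finally, TNB absorbance was monitored kinetically.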
Numbers stand for hits; – = inactive; ? = inconclusive; · = no result shown; [ ] = another dose, or the depositor's remark. Unless noted, the call rests on the fitted dose curve; in most records, active means well fitted curve in the direction sought with a large enough effect; inconclusive means small, poorly fitted or top-dose-only effect, or another doubt; inactive means no such curve, though single readings can be large; an effect the other way counts as inactive or inconclusive.

SMILES	AmpC inh no detg	SARS PLpro yeast	AmpC detergent	Pf growth 96h	Pf growth 48h	Sm TGR inh
CCOC(=O)CCCCC(=O)c1[nH]c(=O)[nH]c1CSc1nc(C)cc(=O)[nH]1	–	–	?	·	–	2.5µM
CCOc1ccc(-c2[nH]ncc2Oc2ccccc2OC)c(O)c1	–	–	?	·	8.3µM	–
Fc1ccccc1Nc1nc(NCc2ccco2)nc(N2CCOCC2)n1	–	–	–	–	–	·
CC(=O)N1CCc2c(sc3c2c(=O)n(-c2ccccc2)c(=O)n3CC(=O)c2ccc(Cl)cc2)C1	·	·	–	·	·	–
CCc1ccc(S(=O)(=O)/N=C2\C=C(Nc3ccc(O)cc3)C(=O)c3ccccc32)cc1	–	–	–	?	0.74µM	–
Cc1ccc(C)c(C(=O)COC(=O)c2cc([N+](=O)[O-])ccc2N2CCOCC2)c1	–	–	?	15µM	?	–
COc1cc2c(cc1OC)C(COc1ccccc1OC)N(C(=O)c1ccco1)CC2 (centres undefined)	–	–	–	6.6µM	?	?
FCCCOc1ccc(-c2nccc(-c3ccc(Cl)cc3)n2)cc1	0.11µM	–	–	–	–	–
COC(=O)c1cc(OC)c(OC)cc1NC(=S)N1CCN(c2ccccc2)CC1	–	–	–	–	?	–
Cc1cccc(-c2nc3cc(NC(=O)C4CCCO4)ccc3o2)c1 (centres undefined)	–	–	–	–	–	–
CC(C)n1cc(CN2CCCC(CO)(Cc3cccc(Cl)c3)C2)cn1 (centres undefined)	–	–	–	?	?	–
FC(F)(F)c1ccccc1NC(=S)Nc1cccc(Cl)c1	–[2.29 µM]	–	–	?	–[5.75 µM]	25µM
Cc1ccc(S(=O)(=O)N2CCN(c3nc(C)c4c(c3C#N)CC(C)(C)OC4)CC2)cc1	–	–	?	–	6.57µM	–
Cc1cccc(C)c1NC(=O)CN(Cc1ccc(Br)cc1)S(=O)(=O)c1ccccc1	·	·	–	·	·	–
COC(=O)c1cn(C)c2ccc(S(=O)(=O)N3CCCC3)cc2c1=O	–	–	–	3.7µM	–	–
CCc1ccc(OCCCC(=O)Nc2nnc(C3CCCO3)s2)cc1 (centres undefined)	–	–	–	11.7µM	–	–
Cc1ccc(C(=O)NCCNc2ncc(C(F)(F)F)cc2Cl)cc1[N+](=O)[O-]	–	–	?	7.4µM	?	–
CCCCCCCCOC(=O)CCc1c(C)[nH]c(=S)[nH]c1=O	–	–	–	–	?	–
CCOc1cc(C2Nc3cccc4cccc(c34)N2)ccc1O	–	–	?	–	·	11.2µM
Cc1c(CN(C)C)c2c(n1Cc1ccccc1)C(=O)c1ccccc1-2	–	–	–	·	?	–
O=S(=O)(NCc1ccccn1)c1ccccn1	–	–	?	–	–	–
CCn1cc(C(=O)NCc2ccco2)c(=O)c2cc(S(=O)(=O)N3CCc4ccccc4C3)ccc21	–	–	–	5.2µM	9.3µM	14µM
CCC(C)(C)n1nnnc1CN1CCN(C(c2ccccc2)c2ccccc2)CC1	–	–	–	–	7.4µM	–
O=C(CNC(=O)c1ccco1)N/N=C/c1cccs1	–	–	–	–	–	–
Cc1ccc(C23CC4CC(CC(C(=O)NC(C)C(=O)O)(C4)C2)C3)cc1 (centres undefined)	–	–	–	–	–	–
SMILES	AmpC inh no detg	SARS PLpro yeast	AmpC detergent	Pf growth 96h	Pf growth 48h	Sm TGR inh
COc1cc(/C=C2/S/C(=N/S(=O)(=O)Cc3ccccc3)NC2=O)c([N+](=O)[O-])cc1OC	–	–	–	?	?	–
CCOC(=O)c1cccc(NC(=O)N2CC(CC)Sc3ccccc32)c1 (centres undefined)	·	·	–	·	·	–
O=C(COC(=O)CC1CCCC1)Nc1ccc(Br)cc1F	–	–	·	·	·	·
CCN(CC)CCNC(=O)c1ccc(NC(=O)c2ccc(S(=O)(=O)N3CCCCCC3)cc2)cc1	–	–	–	?	1.7µM	–
CC(C)CCOC(=O)C1[C@H]2C(=O)N(Cc3cccs3)C[C@]23C=C[C@H]1O3 (some centres undefined)	–	–	–	–	–	?
COc1ccc2occ(C(=O)c3coc4ccc(O)c(CN(C)C)c34)c2c1	–	–	–	·	8.3µM	–

Assay outcomes (PubChem)
